What was measured:
Assay in all cases: PBM binding z-score (relative to random genomic background probes); higher = stronger binding; sequences stand for … in GC…GCGATTGACAGCGTAGAATGAAGG
[1] = system: FXR:RXRa (NR concentration 270 nM, RXRa partner concentration 90 nM)
In short: (§1)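 Random background probes are the reference for binding z-scores. These scores derive from regression-normalized fluorescence on custom Agilent 4×180K protein-binding microarrays incubated 1 h with ligand-free nuclear receptor dimers. Binding was detected with antibodies against each partner (one per run).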

[2] = system: LXRa:RXRa (NR concentration 270 nM, RXRa partner concentration 90 nM)
In short: as §1

[3] = system: LXRa homodimer (NR concentration 270 nM)
In short: as §1

[4] = system: LXRb:RXRa (NR concentration 270 nM, RXRa partner concentration 90 nM)
In short: as §1

[5] = system: LXRb homodimer (NR concentration 270 nM)
In short: as §1

[6] = system: PPARa:RXRa (NR concentration 270 nM, RXRa partner concentration 90 nM)
In short: as §1

[7] = system: PPARg:RXRa (NR concentration 180 nM, RXRa partner concentration 90 nM)
In short: as §1

[8] = system: PPARg:RXRa 270nM:90nM, anti-RXR (NR concentration 270 nM, RXRa partner concentration 90 nM)
In short: as §1

[9] = system: PPARg:RXRa 30nM:10nM, anti-RXR (NR concentration 30 nM, RXRa partner concentration 10 nM)
In short: as §1

[10] = system: PPARg:RXRa 90nM:30nM, anti-RXR (NR concentration 90 nM, RXRa partner concentration 30 nM)
In short: as §1

## TCTTGTAGATCAAAAGTTAAGAAAGCCGAAGCCT
[1]
  PBM binding z-score: 0.493
[2]
  PBM binding z-score: 0.329
[3]
  PBM binding z-score: -0.368
[4]
  PBM binding z-score: 0.277
[5]
  PBM binding z-score: -0.137
[6]
  PBM binding z-score: 1.31
[7]
  PBM binding z-score: 1.83
[8]
  PBM binding z-score: 4.32
[9]
  PBM binding z-score: 3.84
[10]
  PBM binding z-score: 4.55

## CAAACTAGGGCAAGAGGTCAAAGTCCGCTTCCCG
[1]
  PBM binding z-score: 5.03
[2]
  PBM binding z-score: 5.04
[3]
  PBM binding z-score: 4.65
[4]
  PBM binding z-score: 4.67
[5]
  PBM binding z-score: 0.677
[6]
  PBM binding z-score: 5.74
[7]
  PBM binding z-score: 8.05
[8]
  PBM binding z-score: 6.92
[9]
  PBM binding z-score: 5.45
[10]
  PBM binding z-score: 6.96

## TCTGCTAGGTCAACGATGGTCGGCTAATCTGCTA
[1]
  PBM binding z-score: 3.06
[2]
  PBM binding z-score: 2.14
[3]
  PBM binding z-score: -0.28
[4]
  PBM binding z-score: 1.11
[5]
  PBM binding z-score: -0.00978
[6]
  PBM binding z-score: 2.9
[7]
  PBM binding z-score: 2.1
[8]
  PBM binding z-score: 3.01
[9]
  PBM binding z-score: 1.81
[10]
  PBM binding z-score: 2.42

## ATACCAAGGTGATCGTGATGTCGTTGATACTAAC
[1]
  PBM binding z-score: 0.333
[2]
  PBM binding z-score: 0.0372
[3]
  PBM binding z-score: 0.013
[4]
  PBM binding z-score: 0.116
[5]
  PBM binding z-score: -0.0295
[6]
  PBM binding z-score: 0.0573
[7]
  PBM binding z-score: 0.279
[8]
  PBM binding z-score: 0.281
[9]
  PBM binding z-score: 0.217
[10]
  PBM binding z-score: 0.0356

## ACTATTAGTTAACTTAGGGCAACCGATACGACGC
[1]
  PBM binding z-score: 0.0468
[2]
  PBM binding z-score: 1.21
[3]
  PBM binding z-score: 0.294
[4]
  PBM binding z-score: 0.256
[5]
  PBM binding z-score: 0.392
[6]
  PBM binding z-score: 0.281
[7]
  PBM binding z-score: 1
[8]
  PBM binding z-score: 0.361
[9]
  PBM binding z-score: 0.616
[10]
  PBM binding z-score: 0.282

## ATCTGTAGGTAAAAGTTCAGTGAATCCCGAGGAT
[1]
  PBM binding z-score: 0.442
[2]
  PBM binding z-score: 1.21
[3]
  PBM binding z-score: 0.955
[4]
  PBM binding z-score: 0.989
[5]
  PBM binding z-score: 0.43
[6]
  PBM binding z-score: 4
[7]
  PBM binding z-score: 8.09
[8]
  PBM binding z-score: 7.62
[9]
  PBM binding z-score: 7.35
[10]
  PBM binding z-score: 8.71

## AGAATGATGTTACCAAAGATCAGGGAAACGCTTG
[1]
  PBM binding z-score: -0.399
[2]
  PBM binding z-score: 0.968
[3]
  PBM binding z-score: -0.229
[4]
  PBM binding z-score: -0.18
[5]
  PBM binding z-score: -0.38
[6]
  PBM binding z-score: -0.0184
[7]
  PBM binding z-score: 0.652
[8]
  PBM binding z-score: 0.26
[9]
  PBM binding z-score: 0.0901
[10]
  PBM binding z-score: 0.313

## GATACAGGCTCAAGGCCAGAGTACGCGTATTGAT
[1]
  PBM binding z-score: -0.696
[2]
  PBM binding z-score: -0.88
[3]
  PBM binding z-score: -0.571
[4]
  PBM binding z-score: -1.04
[5]
  PBM binding z-score: -0.938
[6]
  PBM binding z-score: -0.602
[7]
  PBM binding z-score: 0.777
[8]
  PBM binding z-score: 0.34
[9]
  PBM binding z-score: -0.217
[10]
  PBM binding z-score: -0.0733

## GCAGACAGGTGAAACGCAGGTAACTCGGGGTGGC
[1]
  PBM binding z-score: -0.13
[2]
  PBM binding z-score: 0.49
[3]
  PBM binding z-score: -0.695
[4]
  PBM binding z-score: 0.134
[5]
  PBM binding z-score: -0.553
[6]
  PBM binding z-score: 0.89
[7]
  PBM binding z-score: 0.313
[8]
  PBM binding z-score: 0.104
[9]
  PBM binding z-score: -0.699
[10]
  PBM binding z-score: -0.194

## GCATATAGGTAATACAAGCTGAAAGTCCGATTGT
[1]
  PBM binding z-score: -0.216
[2]
  PBM binding z-score: -0.314
[3]
  PBM binding z-score: -0.237
[4]
  PBM binding z-score: -0.399
[5]
  PBM binding z-score: -0.434
[6]
  PBM binding z-score: 0.493
[7]
  PBM binding z-score: 0.856
[8]
  PBM binding z-score: 0.592
[9]
  PBM binding z-score: 0.14
[10]
  PBM binding z-score: 0.385

Reference: the supplement of paper PMC6555819
